From PubChem BioAssay AID489025 (Southern Research Specialized Biocontainment Screening …, 2010)
Among all 2,300 compounds or so, about 790 (34%) were called active. The list shows a part of the results. Entries with a potency or affinity are not part of this list. Values without a mark were called inactive. No rule for the calls is given here.

Experiment: THP-1 cell cytotoxicity, dose response, cytotoxicity control for non-replicating M. tuberculosis project (AID 489025)
Details: THP-1 cell viability; series mostly up to 40 µM; viability: at the top concentration

Structure (SMILES) | viability
Fc1ccc(-c2nnc(CSc3nnc(-c4cccs4)o3)o2)cc1 | 104%
COc1cccc(OCc2nnc(-c3cccs3)o2)c1 | 119%
Cc1ccc(-c2nnc(-c3cccs3)o2)cc1 | 117%
Fc1ccc(-c2nnc(-c3ccc(F)cc3)o2)cc1 | 92.1%
O=C1N=c2ccccc2=C1c1c(O)n(-c2cccc(F)c2)[nH]c1=O | 120%
CCCn1nnnc1NCc1ccc(C(C)C)cc1 | 117%
Cc1ccnc(-n2c(C)cc(/C=C3\C(=O)NC(=S)N(C)C3=O)c2C)c1 | 106%
CCn1c(O)c(C(=O)CC2NCCc3ccccc32)c(=O)n(CC)c1=S (centres undefined) | 108%
CCOc1ccc(NC(=O)CCc2ccc(C)o2)cc1 | 126%
Cc1cc(C)c2c(=O)n(CC(=O)Nc3cccc(Cl)c3C)sc2n1 | 90.7%
COC(=O)c1ccc(COC(=O)CCS(=O)(=O)c2ccc(C)cc2)cc1 | 96.7%
COc1ccc(-c2cc(O)cc(O)c2)cc1 | 116%
Cc1ccc(OC(=O)CCS(=O)(=O)c2ccc(C)cc2)cc1 | 110%
COC(=O)COc1ccc(-c2ccccc2)cc1C=O | 97.4%
COc1ccc(OCCOC(=O)CCS(=O)(=O)c2ccc(C)cc2)cc1 | 86.2%
COc1ccc(-c2cc(=O)oc(-c3cccc(C)c3)n2)cc1 | 101%
COC(=O)COc1ccc2c(=O)c(-c3ccccc3)coc2c1 | 106%
Cc1cc(Br)ccc1OCC(=O)NNC(=O)C(=O)Nc1ccccc1 | 111%
O=C1CCCC(O)=C1C=Nc1ccc2c(c1)oc1ccccc12 | 95.8%
C(#CCN1CCOCC1)COCc1ccccc1 | 105%
CC(CCc1ccccc1)NC(=O)COC(=O)c1cccs1 (centres undefined) | 117%
Cc1nc2scc(-c3ccccc3)c2c(=O)o1 | 110%
CCN(CC)c1ccc(NC2CC(=O)N(CCc3ccc(OC)cc3)C2=O)cc1 (centres undefined) | 86.6%
O=C(OCc1nnc(-c2ccccc2)o1)c1ccc(Br)o1 | 109%
CCCOC(=O)c1ccc(NC(=O)C2C3C=CC(O3)C2C(=O)O)cc1 (centres undefined) | 107%
C=CCNc1nc(C(=O)OCC(=O)c2cccc(Br)c2)cs1 | 112%
Fc1cccc2sc(N3CCCC3)nc12 | 99.3%

Structure (SMILES) | viability
Cc1ccc(NC(=S)C2=C(O)c3sccc3N(C)S2(=O)=O)cc1 | 103%
Cc1ccc(C(=O)N/N=C/C=C/c2ccccc2)cc1 | 88.7%
O=C(CCNc1ccc(Cl)c(C(F)(F)F)c1)c1ccco1 | 103%
C/C(=N\NC(=O)c1ccccc1)c1nc2ccccc2n1C | 116%
O=C(NCCSc1ccccc1)c1ccc(Br)cc1 | 99.8%
COc1ccc(NC(=O)c2nc3ccccc3s2)cc1 | 115%
CCOC(=O)CNc1ccc(C(=O)OCC)cc1[N+](=O)[O-] | 116%
CN(C)c1ccc(NC(=O)COC(=O)c2cc(Cl)ccc2[N+](=O)[O-])cc1 | 123%
CC(C)=CCN1CCN(Cc2cn(C(C)C)c3ccccc23)CC1CCO (centres undefined) | 85.5%
COc1cccc2cc(-c3nc4ccccc4[nH]3)c(=O)oc12 | 107%
CSc1nc(=S)cc(C)[nH]1 | 122%
CC(NC(=O)c1cc([N+](=O)[O-])cc([N+](=O)[O-])c1)c1ccc(-n2ccnc2)cc1 (centres undefined) | 111%
COc1ccccc1NC(=O)c1cnc(SC)nc1 | 108%
COc1cccc(NC(=O)c2cnc(SC)nc2)c1 | 101%
Cc1ccc(S(=O)(=O)NCc2ccc(C(=O)NCCCN3CCC(Cc4ccccc4)CC3)cc2)cc1 | 92.3%
Nc1c(Cl)cc(Cl)cc1C(=O)OCC(=O)N1CCCC1 | 80%
COc1ccccc1-c1nnc(-c2ccc(C)cc2)o1 | 70.8%
COc1ccccc1-c1cc(SC)c(C#N)c(=O)o1 | 97.9%
CC(=O)c1ccc(OCC(=O)Nc2ccc3c(c2)CCC3)cc1 | 90.6%
Cc1nnc(N/N=C/c2ccc(-c3ccc(Br)cc3)o2)n1N | 104%
CC(=O)N(c1nnc(-c2ccc(C)cc2)s1)C1CCCC1 | 99.3%
CC1=NN(C(=O)CCCc2ccccc2)C(O)(C(F)(F)F)C1 (centres undefined) | 103%
CC1=NN(C(=O)c2cc(C)nn2C)C(O)(C(F)(F)F)C1 (centres undefined) | 112%
CC1=NN(C(=O)c2csc(C(C)C)c2)C(O)(C(F)(F)F)C1 (centres undefined) | 109%
O=C(c1ccccc1[N+](=O)[O-])N1N=C(c2ccccc2)CC1(O)C(F)(F)F (centres undefined) | 85.2%
CCOC(=O)C1=C(C)NC(=O)NC1c1ccc(-c2ccc(F)cc2)o1 (centres undefined) | 100%
COc1cccc(-c2nc(C=O)cs2)c1 | 99.6%

Structure (SMILES) | viability
CCOC(=O)c1cc(-c2cccc([N+](=O)[O-])c2)on1 | 95.3%
CC(NC(=O)c1cccc(F)c1)C1CC2CCC1C2 (centres undefined) | 93.8%
COc1ccc(CNC(=O)COC(=O)C2CC3C=CC2C3)cc1 (centres undefined) | 114%
CCCCNC(=O)Nc1nnc(-c2ccc(Cl)cc2)o1 | 89.7%
O=C(CCN1CCC(c2cccs2)=N1)c1cccs1 | 91.7%
O=c1ccn(-c2ccccc2)[nH]1 | 120%
COC(=O)c1ccc(CO/N=C/c2ccc(OC)cc2)o1 | 117%
CCOC(=O)c1c(-c2ccc(C)o2)csc1NC(=O)CN1CCCCC1 | 76.7%
Cc1ccc(C(=O)COC(=O)CCc2ccc(S(=O)(=O)N3CCCCC3)cc2)cc1 | 130%
Cc1ccc(OCC(=O)N2CCCc3ccccc32)cc1 | 76%
COc1cc2c(cc1OC)CN(CCC(=O)c1ccc(Br)cc1)CC2 | 94.5%
CC(C)Oc1ccc(CNC(=O)Oc2ccccc2)cc1 | 112%
COc1ccc(C(C)NC(=O)CCc2ccccc2)cc1 (centres undefined) | 105%
COc1ccc(C(=O)CCNc2ccc(F)cc2)cc1 | 94.5%
COc1ccc(C(O)CNc2ccc(C)cc2)cc1 (centres undefined) | 86.4%
COc1ccc(OC(=O)C(C)N2C(=O)c3ccccc3C2=O)cc1 (centres undefined) | 123%
CN(C)Cc1ccccc1Sc1ccccc1Br | 93%
COC(=O)COc1ccc2c(-c3ccc(OC)cc3)cc(=O)oc2c1 | 106%
Cc1ccc(C)c(-c2csc(NC(=O)c3cnccn3)n2)c1 | 98.3%
O=C(Nc1nccs1)c1ccccn1 | 103%
O=C(Nc1c(F)cc(F)cc1Br)c1cc(-c2ccccc2)on1 | 110%
O=C(NNc1nc2cc3c(cc2s1)OCCO3)c1ccccc1 | 94.1%
CCOCC(=O)Nc1nc2ccc(C)cc2s1 | 103%
Cc1nc2ccc(OC(=O)c3ccccc3)cc2s1 | 126%
CCOc1ccc2nc(/N=C/c3nc(-c4ccccc4)oc3O)sc2c1 | 113%
